Sampled rows, rich in hits. Any-hit rate of the full collection: about 19%.
KB-V1 cytotox = kills drug-selected multidrug resistant KB-V1 cells | actives 3.4% (n = 400,000) | Potency, µM (doses to about 46.1 µM), actives largely listed as cytotoxic | AID 1347076 | KB-V1 MDR cells viability, CellTiter-Glo, 72 h; note: nearly all actives have a fitted effect of over 60% in size
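KB-V1 MDR subline cells in DMEM (phenol-red free, 10% FBS) exposed to compounds in qHTS concentration series for 72 h at 37 degrees C. Viability read by CellTiter-Glo luminescence; concentration-effect curves fitted after normalization and correction.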
HT1080NT lethal = kills 2HG-producing HT-1080-NT fibrosarcoma cells; HT-1080-NT fibrosarcoma viability, CellTiter-Glo ATP luminescence, 48 h; Potency, µM (top dose mostly 46.1 µM), for the others: at the highest dose activity, negative = less viability, hits mostly cytotoxic; actives 1.6% (n = 360,000);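 note: NT is the 2HG producing partner of a matched IDH1 knockdown line; 0% = DMSO-treated cells and -100% = media-only wells without cells; nearly all actives have a fitted effect of over 55% in size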
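Compounds were tested in concentration-response format on HT-1080-NT cells for 48 hours at 37 degrees C. Cell viability came from CellTiter-Glo luminescence; curves were classified by r2, response magnitude and activity.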
KB-3-1 tox = kills parental KB-3-1 adenocarcinoma cells | Potency, µM (titrated, usually from 46.1 µM), usual class: cytotoxic | actives 1.4% (n = 400,000) | KB-3-1 viability, CellTiter-Glo ATP luminescence, 72 h | AID 1347075; note: nearly all actives have a fitted effect of over 60% in size
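Luminescent ATP read-out (CellTiter-Glo) measures survival of drug-naive KB-3-1 cells after 72 h compound exposure at 37 °C. Titration series was screened from lowest to highest concentration, with DMSO vehicle plates as background controls.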
DT40 TDP1 no CPT = qHTS for Inhibitors of human tyrosyl-DNA phosphodiesterase 1 (TDP1): qHTS in cells in absence of CPT; DT40 Tdp1-/- hTDP1 cells, no CPT, ATP luminescence, 48 h; Potency, µM (titrated, usually from 46.2 µM), for inactives: top-dose activity change, negative = growth inhibition, most hits filed as inhibitors; actives 15% (n = 420,000); AID 686978, 2013; note: nearly all actives have a fitted effect of over 55% in size
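Cells were dispensed at 400 per well, compounds added by pin tool, plates incubated ≥48 hr at 37 °C, then CellTiter-Glo added for 30 min at room temperature before luminescence reading. Line: DT40 Tdp1-/- complemented with hTDP1; camptothecin omitted.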
DT40 TDP1 CPT = growth inhibition of DT40 Tdp1-/-;hTDP1 cells with camptothecin (screen for TDP1 inhibitors); chicken DT40 Tdp1-/-;hTDP1 cells + 20 nM CPT, ATP luminescence, 48 h; Potency, µM (top dose mostly 46.2 µM), for the others: at the highest dose activity change, negative = growth inhibition, hits mostly inhibitors; actives 12% (n = 420,000); AID 686979; note: nearly all actives have a fitted effect of over 55% in size
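Chicken DT40 Tdp1-/- cells complemented with human TDP1, 400 cells/well, exposed to compounds plus 20 nM camptothecin for at least 48 h at 37 C; viability read as ATP content by CellTiter-Glo luminescence.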
HT1080 IDH1KD tx = kills HT-1080 cells with IDH1 knockdown | HT-1080 IDH1 knockdown viability, ATP luminescence, 48 h | actives 2% (n = 360,000) | AID 686971 | Potency, µM (highest dose often 46.1 µM), without a hit: at the top dose activity, negative = toxicity, most hits filed as cytotoxic;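 note: 0% = DMSO wells and -100% = cell-free medium wells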
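In this qHTS, HT-1080 cells depleted of IDH1 are exposed for 48 h at 37 °C to compound titrations. Toxicity is scored from CellTiter-Glo luminescence, with DMSO as full viability and medium alone as none.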
An asterisk follows results filed as active; [ ] = another dose, or the depositor's remark. Calls come from the whole dose curve; as a rule, active = well fitted curve in the direction sought with a large enough effect; inconclusive = small, poorly fitted or top-dose-only effect, or another doubt; inactive = no such curve, though single readings can be large; an effect the other way counts as inactive or inconclusive. Unless noted, % is set by controls: 0 for no effect and ±100 for the full control effect; potency is the fitted concentration of half-maximal effect.

How did CS(=O)(=O)N1CCC(C(=O)Nc2cccc(C(F)(F)F)c2)CC1 do in these assays?
KB-V1 cytotox: inactive; HT1080NT lethal: -1%; KB-3-1 tox: inactive; DT40 TDP1 no CPT: -23%; DT40 TDP1 CPT: -2%; HT1080 IDH1KD tx: 1%

Results for CCCC[C@@H]1CC2=C(C(=O)OC(C)(C)O2)[C@@H](c2ccc(F)cc2)O1 ?
KB-V1 cytotox: inactive; HT1080NT lethal: 1%; KB-3-1 tox: inactive; DT40 TDP1 no CPT: inconclusive; DT40 TDP1 CPT: -20%; HT1080 IDH1KD tx: 0%

How did Cc1nc2nc3c(cn2n1)C(=O)CC(C)(C)C3 do in these assays?
KB-V1 cytotox: inactive; HT1080NT lethal: 14%; KB-3-1 tox: inactive; DT40 TDP1 no CPT: 12%; DT40 TDP1 CPT: -11%; HT1080 IDH1KD tx: 17%

What do the screens show for `Cc1ccc(S(=O)(=O)N2CCOCC2)cc1NC(=O)CN1CCC(Cc2ccccc2)CC1`?
KB-V1 cytotox: inactive; HT1080NT lethal: -23%; KB-3-1 tox: 21µM*; DT40 TDP1 no CPT: 8.2µM*; DT40 TDP1 CPT: inconclusive; HT1080 IDH1KD tx: -8%

Results for CC(C)(C)c1ccc(OCC(=O)NCC2(N3CCOCC3)CCCCC2)cc1 ?
DT40 TDP1 no CPT: 16µM*; DT40 TDP1 CPT: 13µM*

What do the screens show for `Cc1ccc(-c2noc(CCCC(=O)NCc3ccco3)n2)cc1`?
DT40 TDP1 no CPT: 18µM*; DT40 TDP1 CPT: inconclusive

Results for NC(=O)COc1ccccc1/C=C1/SC(=O)N(CC(=O)N2CCc3ccccc3C2)C1=O ?
KB-V1 cytotox: 15µM*; HT1080NT lethal: 0%; KB-3-1 tox: inactive; DT40 TDP1 no CPT: 18µM*; DT40 TDP1 CPT: 21µM*; HT1080 IDH1KD tx: -16%

What do the screens show for `Cc1ccc(Cn2c(-n3nc(C)cc3C)nc3c2c(=O)[nH]c(=O)n3C)cc1`?
KB-V1 cytotox: inactive; HT1080NT lethal: 8%; KB-3-1 tox: inactive; DT40 TDP1 no CPT: -23%; DT40 TDP1 CPT: inconclusive; HT1080 IDH1KD tx: 5%

What do the screens show for `Cc1ccc(CNC(=O)c2ccc(N3CCC4(CC3)CC(c3ccccc3)=NO4)c(N)c2)cc1`?
KB-V1 cytotox: inactive; HT1080NT lethal: -1%; KB-3-1 tox: inactive; DT40 TDP1 no CPT: inconclusive; DT40 TDP1 CPT: 2.6µM*; HT1080 IDH1KD tx: -3%

What do the screens show for `COc1ccc(N(CC(=O)Nc2ccc(Cl)cc2C)S(=O)(=O)c2ccccc2)c(OC)c1`?
KB-V1 cytotox: inactive; KB-3-1 tox: inactive; DT40 TDP1 no CPT: 18µM*; DT40 TDP1 CPT: inconclusive

How did COc1cccc(OCCNS(=O)(=O)c2ccccc2[N+](=O)[O-])c1 do in these assays?
KB-V1 cytotox: inactive; HT1080NT lethal: 2%; KB-3-1 tox: inactive; DT40 TDP1 no CPT: 0%; DT40 TDP1 CPT: -1%; HT1080 IDH1KD tx: 0%

What do the screens show for `Cc1c(C(=O)Nc2nc(-c3ccc(F)cc3)ns2)oc2ccc(Cl)cc12`?
DT40 TDP1 no CPT: -4%; DT40 TDP1 CPT: -4%

How did Cc1c(C(=O)NCCCN2CCOCC2)oc2c1C1(CCC2)SCCS1 do in these assays?
KB-V1 cytotox: inactive; HT1080NT lethal: 5%; KB-3-1 tox: inactive; DT40 TDP1 no CPT: 23µM*; DT40 TDP1 CPT: 12µM*; HT1080 IDH1KD tx: 12%

What do the screens show for `N#CC1=C(N)Oc2cc(O)ccc2C1c1cccnc1` (configuration not stated)?
KB-V1 cytotox: inconclusive; HT1080NT lethal: -21%; KB-3-1 tox: inconclusive; DT40 TDP1 no CPT: -12%; DT40 TDP1 CPT: -3%; HT1080 IDH1KD tx: 2%

Results for O=C(CCc1c[nH]c2ccccc12)N1CCN(S(=O)(=O)c2ccc([N+](=O)[O-])cc2)CC1 ?
KB-V1 cytotox: inactive; HT1080NT lethal: 0%; KB-3-1 tox: inactive; DT40 TDP1 no CPT: inconclusive; DT40 TDP1 CPT: inconclusive; HT1080 IDH1KD tx: 0%

What do the screens show for `O=C(c1cc(=O)[nH]c2ccccc12)N1CCN(Cc2ccc3c(c2)OCO3)CC1`?
KB-V1 cytotox: inactive; HT1080NT lethal: 7%; KB-3-1 tox: inactive; DT40 TDP1 no CPT: -5%; DT40 TDP1 CPT: -8%; HT1080 IDH1KD tx: 5%

How did CCCOc1ccc(/C=N/NC(=O)C2CCCN2S(=O)(=O)c2ccc(Cl)cc2)cc1 (configuration not stated) do in these assays?
KB-V1 cytotox: inactive; HT1080NT lethal: inconclusive; KB-3-1 tox: inactive; DT40 TDP1 no CPT: inconclusive; DT40 TDP1 CPT: 16µM*; HT1080 IDH1KD tx: -1%[9.24 µM]

Results for Cc1cccc(NS(=O)(=O)c2cccc(C(=O)N3CCCC(C(F)(F)F)C3)c2)c1 (configuration not stated) ?
KB-V1 cytotox: inconclusive; HT1080NT lethal: 0%; KB-3-1 tox: inactive; DT40 TDP1 no CPT: inconclusive; DT40 TDP1 CPT: inconclusive; HT1080 IDH1KD tx: -7%

What do the screens show for `COC(=O)C1CCN(Cc2ccc(OCCCN3CCN(c4ccc([N+](=O)[O-])cc4)CC3)cc2)CC1`?
KB-V1 cytotox: inconclusive; HT1080NT lethal: -21%; KB-3-1 tox: inactive; DT40 TDP1 no CPT: 10µM*; DT40 TDP1 CPT: 7.3µM*; HT1080 IDH1KD tx: 15µM*

What do the screens show for `Cc1ccc(NC(=O)c2cc3ccccc3cc2O)cc1`?
KB-V1 cytotox: inactive; HT1080NT lethal: inconclusive; KB-3-1 tox: inconclusive; DT40 TDP1 no CPT: inconclusive; DT40 TDP1 CPT: 16µM*; HT1080 IDH1KD tx: -22%

How did CCOC(=O)[C@H]1[C@H]2COc3ccc(OC)cc3[C@H]2N2C(=O)CNC(=O)[C@@]12C do in these assays?
KB-V1 cytotox: inactive; HT1080NT lethal: 24%; KB-3-1 tox: inactive; DT40 TDP1 no CPT: -23%; DT40 TDP1 CPT: inconclusive; HT1080 IDH1KD tx: 4%

What do the screens show for `O=C(NCc1ccccc1)C1CCCN(S(=O)(=O)c2cccc3nonc23)C1` (configuration not stated)?
KB-V1 cytotox: 18µM*; HT1080NT lethal: 1%; KB-3-1 tox: inactive; DT40 TDP1 no CPT: inconclusive; DT40 TDP1 CPT: inconclusive; HT1080 IDH1KD tx: 4%

How did Nc1ccccc1N=c1ssnc1Cl do in these assays?
KB-V1 cytotox: inactive; HT1080NT lethal: -14%; KB-3-1 tox: inactive; DT40 TDP1 no CPT: inconclusive; DT40 TDP1 CPT: inconclusive; HT1080 IDH1KD tx: -1%

Results for Cc1ccc2nc(C(F)(F)F)c(C#N)c(N)c2c1 ?
KB-V1 cytotox: inconclusive; HT1080NT lethal: inconclusive; KB-3-1 tox: inconclusive; DT40 TDP1 no CPT: 16µM*; DT40 TDP1 CPT: 21µM*; HT1080 IDH1KD tx: 10µM*

How did O=C(Nc1ccc(N2CCN(C(=O)c3cccs3)CC2)cc1)c1ccccc1F do in these assays?
KB-V1 cytotox: 7.3µM*; HT1080NT lethal: -26%; KB-3-1 tox: inconclusive; DT40 TDP1 no CPT: 18µM*; DT40 TDP1 CPT: inconclusive; HT1080 IDH1KD tx: -19%

Compound activity deposited in PubChem BioAssay by National Center for Advancing Translational Sciences (NCATS).
